Sampled rows, rich in hits. Any-hit rate of the full collection: about 3.4%.
Sm TGR block – S. mansoni TGR enzyme inhibition | Q962Y6 | Potency, µM (top dose mostly 114 µM), for the others: at the top dose activity change, negative = inhibition, usual class: inhibitors | 360,000 compounds, 3% hits | purified TGR, DTNB reduction, TNB absorbance 405 nm; note: nearly all actives have a fitted effect of over 60% in size
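TGR 20 nM + NADPH 100 uM (dispensed conc.), cpd preinc 15 min RT; start with NADPH (500 uM addition) then DTNB (15 mM addition). Kinetic TNB absorbance, 405 nm filter. Four-parameter Hill fit across titration.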
AmpC inh no detg – AmpC beta-lactamase inhibition without detergent. 330,000 compounds, 0.52% hits. P00811. AmpC nitrocefin hydrolysis, absorbance 480 nm, 0.0001% Triton. Potency, µM (top dose mostly 57.1 µM), for inactives: at the highest dose activity change, negative = inhibition, hits mostly inhibitors;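 note: plate controls were no compound for no effect and no enzyme for full effect; nearly all actives have a fitted effect of over 20% in size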
Target sequence (P00811 whole entry, looked up): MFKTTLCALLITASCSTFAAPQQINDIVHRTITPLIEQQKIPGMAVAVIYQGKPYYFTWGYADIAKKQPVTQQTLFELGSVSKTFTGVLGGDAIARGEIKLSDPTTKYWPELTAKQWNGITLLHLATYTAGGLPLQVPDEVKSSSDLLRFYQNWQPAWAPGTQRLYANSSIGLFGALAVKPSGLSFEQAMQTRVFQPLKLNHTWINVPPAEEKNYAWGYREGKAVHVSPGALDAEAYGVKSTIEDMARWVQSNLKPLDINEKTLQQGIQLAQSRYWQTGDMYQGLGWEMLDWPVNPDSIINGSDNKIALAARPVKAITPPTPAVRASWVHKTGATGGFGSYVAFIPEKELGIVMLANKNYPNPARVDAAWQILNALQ
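AmpC (5.3 nM in the dispensed reagent) in 20 mM phosphate pH 7.0 with 0.01% (detergent screen) or 0.0001% Triton X-100 was preincubated with compounds for 15 min at room temperature. Nitrocefin was then added from an 800 uM solution, and hydrolysis was followed at 480 nm.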
AmpC detergent – blocks E. coli AmpC beta-lactamase in detergent assay. P00811. AmpC hydrolysis of nitrocefin, absorbance 480 nm, 0.01% Triton. Potency, µM (series often up to 114 µM), for inactives: at the top dose activity change, negative = inhibition, actives largely listed as inhibitors. 370,000 compounds, 0.041% hits. AID 485294;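 note: 0% = no-compound wells and -100% = no-enzyme wells; nearly all actives have a fitted effect of over 25% in size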
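AmpC (5.3 nM in the dispensed reagent) in 20 mM phosphate pH 7.0 with 0.01% (detergent screen) or 0.0001% Triton X-100 was preincubated with compounds for 15 min at room temperature. Nitrocefin was then added from an 800 uM solution, and hydrolysis was followed at 480 nm.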
FBPA Giardia inh – blocks Giardia fructose-bisphosphate aldolase activity; Potency, µM (top dose mostly 59.6 µM), for inactives: top-dose activity, negative = inhibition, most hits filed as inhibitors; purified Giardia FBPA; 290,000 compounds, 0.71% hits; A8B2U2; note: nearly all actives have a fitted effect of over 55% in size
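40 nM FBPA preincubated 10 min at RT with compound (up to 57.5 uM final), then substrate plus GAPDH/TPI/NAD/arsenate coupling and diaphorase/resazurin added. Fluorescence read after 20 min at RT, 525/598 nm.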
RE007 growth inh – less growth of the S. pombe RE007 Vpr strain; 360,000 compounds, 0.21% hits; S. pombe RE007 Vpr strain, BacTiter-Glo ATP luminescence, 24 h; Potency, µM (top dose mostly 92.2 µM), for inactives: top-dose activity change, negative = less growth, most hits filed as inhibitors; active = well fitted falling curve with a large enough effect; inconclusive = small, poorly fitted or top-dose-only effect; inactive = no such curve, though single readings can be large or run the other way; note: nearly all actives have a fitted effect of over 50% in size
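Fission yeast RE007 carrying one integrated HIV-1 vpr copy, seeded at OD 0.01 in PMG+AL medium with 23 nL pinned compound. Grown 24 h at 30 degrees; viability read by BacTiter-Glo luminescence after 5 min.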
* hit, by the source's call. Unless noted, calls come from the whole dose curve; as a rule, active = well fitted curve in the direction sought with a large enough effect; inconclusive = small, poorly fitted or top-dose-only effect, or another doubt; inactive = no such curve, though single readings can be large; an effect the other way counts as inactive or inconclusive. Unless noted, % is set by controls: 0 for no effect and ±100 for the full control effect; potency is the fitted concentration of half-maximal effect.

Results for Cc1ccc(CN=Cc2[nH]c3ccc(Br)c(Cl)c3c2O)cc1 ?
Sm TGR block: 45µM*; AmpC inh no detg: -18%; AmpC detergent: 1%; FBPA Giardia inh: inconclusive; RE007 growth inh: -11%

What do the screens show for `CC1(C)C[C@@H]2C[C@@](C)(CN2C(=O)c2ccccc2)C1`?
Sm TGR block: 1%; AmpC inh no detg: 116%; AmpC detergent: -11%; FBPA Giardia inh: 5%; RE007 growth inh: 0%

How did Cc1ccc(CNC(=O)C2CCC(=O)N(CC3CCCCC3)C2)o1 (centres undefined) do in these assays?
Sm TGR block: 28µM*; AmpC inh no detg: 37%; AmpC detergent: inconclusive; FBPA Giardia inh: 2%; RE007 growth inh: -25%

Results for N#CC(=C=[N-])c1nc2ccccc2nc1-[n+]1cccc(NC(=O)c2ccc(F)cc2)c1 ?
Sm TGR block: -29%; AmpC inh no detg: -5%; AmpC detergent: 10%; FBPA Giardia inh: -14%

How did Cc1[nH]n(-c2ccccc2)c(=O)c1N=Nc1ccccc1O do in these assays?
Sm TGR block: -2%; AmpC inh no detg: -28%; AmpC detergent: 0%; FBPA Giardia inh: -8%; RE007 growth inh: 6%

How did O=C(O)CCS(=O)(=O)c1nc(-c2cccs2)cc(C(F)(F)F)n1 do in these assays?
Sm TGR block: 50µM*; AmpC inh no detg: -8%; AmpC detergent: -6%; FBPA Giardia inh: 2%; RE007 growth inh: -9%

Results for O=c1cc(CO)oc(C(Nc2ccccn2)c2ccc(C(F)(F)F)cc2)c1O (centres undefined) ?
Sm TGR block: 40µM*; AmpC inh no detg: -7%; AmpC detergent: -6%; FBPA Giardia inh: -9%; RE007 growth inh: -6%

How did Brc1ccc(C2Nc3cccc4cccc(c34)N2)o1 do in these assays?
Sm TGR block: inconclusive; AmpC inh no detg: -28%; AmpC detergent: -15%; FBPA Giardia inh: inconclusive; RE007 growth inh: 0%

What do the screens show for `COc1ccc(N2C(=O)NC(=O)/C(=C\c3ccc([N+](=O)[O-])s3)C2=O)cc1`?
Sm TGR block: 7.9µM*; AmpC inh no detg: -54%; AmpC detergent: 1%; FBPA Giardia inh: inconclusive; RE007 growth inh: -27%

What do the screens show for `O=C(/C=C/c1ccccc1)Nc1cccnc1Cl`?
Sm TGR block: 1%; AmpC inh no detg: -14%; AmpC detergent: inconclusive; FBPA Giardia inh: 0%; RE007 growth inh: -15%

Results for CCN(CC)c1ccc(C(=O)NNC(=O)CCNC(=O)c2ccccc2)cc1 ?
Sm TGR block: 2%; AmpC inh no detg: -11%; AmpC detergent: inconclusive; RE007 growth inh: -14%

Results for O=C(/C=C/c1ccco1)N1CCN(S(=O)(=O)/C=C/c2ccccc2)CC1 ?
Sm TGR block: 13µM*; AmpC inh no detg: 43%; AmpC detergent: -8%; FBPA Giardia inh: -3%; RE007 growth inh: -3%

How did CCC(C)S(=O)(=O)c1oc(-c2cccs2)nc1S(=O)(=O)c1ccccc1 (centres undefined) do in these assays?
Sm TGR block: 0.71µM*; AmpC detergent: -5%

How did CCC(C)(C)n1nnnc1CN(Cc1cc2cc(OC)c(OC)cc2[nH]c1=O)C1CCCC1 do in these assays?
Sm TGR block: 25µM*; AmpC inh no detg: -7%; AmpC detergent: 0%; FBPA Giardia inh: -1%; RE007 growth inh: 18%

Results for Cc1nn(-c2ccccc2)c(C)c1C(=O)OCC(=O)NCc1ccco1 ?
Sm TGR block: 18µM*; AmpC inh no detg: -11%; AmpC detergent: 3%; FBPA Giardia inh: 1%; RE007 growth inh: 0%

Results for O=C(Nc1ccc(F)cc1F)c1cc2nc(-c3ccco3)cc(C(F)(F)Cl)n2n1 ?
Sm TGR block: 50µM*; AmpC detergent: -6%

Bioassay records (PubChem BioAssay)
